According to PubChem BioAssay:
Active and inactive are the calls of the source. Unless noted, how the calls were made is not given here.

What was measured:
[1] = compounds altering circadian rhythm period length – cell-based, LOPAC library, luminescence reporter (AID 2774); conditions: circadian reporter cells, at 7 µM, actives lie on both sides;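 further: values are relative to mean of DMSO wells on each plate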
[2] = tested on: Hepatitis C virus NS3 helicase; experiment: blockers of NS3h binding to ssDNA – biochemical, fluorescence polarization, LOPAC1280 library, primary screen (AID 687035; in the data active means inhibition above about 37%); conditions: Purified HCV NS3 helicase, Cy5-dT15 ssDNA binding fluorescence polarization; stronger effect = higher value; concentration not given here
[3] = compounds altering Cy5-DNA-NS3h complex signal – biochemical, LOPAC1280, artefact control for HCV NS3 helicase inhibitor project (AID 687037); conditions: Cy5-DNA-NS3h complex fluorescence interference counterscreen
[4] = viability loss with induced miR-34 in A549 – imaging, A549 dox-inducible miR-34, nuclei and caspase counts, primary screen (AID 1347080;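 active means compounds whose cell count with miR-34 switched on is under 0.7 times the count with it off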); conditions: A549 miR-34 inducible, Hoechst nuclei count, 48 h
[5] = blockers of cellular phospholipid synthesis – cell-based, LOPAC library, screen 4, primary screen (AID 1347384); conditions: animal cells, phospholipid biosynthesis inhibition screen; at 10 µM
[6] = galactose survival enhancers in mitochondrial complex I cybrids – cell-based, galactose medium, ATP luminescence, primary screen (AID 1645843;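 active means z-score of at least 1.8 in each of two replicates, scored against plate mean and spread of sample wells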;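 further: positive z means more ATP and so rescue of galactose-driven cybrid death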); conditions: complex I mutant cybrid cells, 72 h, stronger effect = higher value
[7] = stronger effect = lower value, cell number ratio, induced over uninduced
[8] = measured here: relative caspase fold change +Dox/-Dox
[9] = measured here: total cells with miR-34 induction, stronger effect = lower value
[10] = measured here: total cells without miR-34 induction

## N[C@H](C(=O)O)[C@H](O)C(=O)O
[1]
  period change: -0.095 h (inactive)
[2]
  inhibition: -1% (inactive)
[3]
  fluorescence ratio (interference): 1 (inactive)
[4]; [7]
  fold change: 0.956 (inactive)
[4]; [8]
  fold change: 1.57
[4]; [9]
  cell count: 9780
[4]; [10]
  cell count: 10200
[5]
  outcome: inactive
[6]
  z-score: 0.175 (inactive)

## CCC1(O)CC2CN(CCc3c([nH]c4ccccc34)[C@@](C(=O)OC)(c3cc4c(cc3OC)N(C=O)C3[C@]45CCN4CC=C[C@@](CC)([C@@H](OC(C)=O)[C@]3(O)C(=O)OC)[C@H]45)C2)C1 (stereo not given in full)
[1]
  period change: 0.81 h (active)
[2]
  inhibition: 2% (inactive)
[3]
  fluorescence ratio (interference): 1 (inactive)
[4]; [7]
  fold change: 1.3 (inactive)
[4]; [8]
  fold change: 1.29
[4]; [9]
  cell count: 1490
[4]; [10]
  cell count: 1140
[5]
  outcome: inactive
[6]
  z-score: -0.935 (inactive)

## Cc1nc(N=Nc2ccc(C(=O)O)cc2)c(COP(=O)(O)O)c(C=O)c1O
[1]
  period change: -0.16 h (inactive)
[2]
  inhibition: 43% (active)
[3]
  fluorescence ratio (interference): 1 (inactive)
[4]; [7]
  fold change: 1.04 (inactive)
[4]; [8]
  fold change: 0.656
[4]; [9]
  cell count: 10100
[4]; [10]
  cell count: 9680
[5]
  outcome: inactive
[6]
  z-score: 0.49 (inactive)

## N[C@H](C(=O)O)[C@H]1C[C@@H]1C(=O)O
[1]
  period change: 0.045 h (inactive)
[2]
  inhibition: 2% (inactive)
[3]
  fluorescence ratio (interference): 1 (inactive)
[4]; [7]
  fold change: 0.968 (inactive)
[4]; [8]
  fold change: 1.24
[4]; [9]
  cell count: 9910
[4]; [10]
  cell count: 10200
[5]
  outcome: inactive
[6]
  z-score: 0.225 (inactive)

## CC(=O)C(C)=O
[1]
  period change: -0.125 h (inactive)
[2]
  inhibition: -3% (inactive)
[3]
  fluorescence ratio (interference): 1 (inactive)
[4]; [7]
  fold change: 1.06 (inactive)
[4]; [8]
  fold change: 0.938
[4]; [9]
  cell count: 10100
[4]; [10]
  cell count: 9490
[5]
  outcome: inactive
[6]
  z-score: 0.23 (inactive)

## Nc1nc(Nc2ccccc2)nc2c1ncn2[C@@H]1O[C@H](CO)[C@H](O)C1O (stereo not given in full)
[1]
  period change: -0.07 h (inactive)
[2]
  inhibition: -4% (inactive)
[3]
  fluorescence ratio (interference): 1 (inactive)
[4]; [7]
  fold change: 0.974 (inactive)
[4]; [8]
  fold change: 1.23
[4]; [9]
  cell count: 9660
[4]; [10]
  cell count: 9910
[5]
  outcome: inactive
[6]
  z-score: 0.02 (inactive)

## O=C(O)C1CN(CCCP(=O)(O)O)CCN1 (stereo not given)
[1]
  period change: 0.255 h (inactive)
[2]
  inhibition: 1% (inactive)
[3]
  fluorescence ratio (interference): 1 (inactive)
[4]; [7]
  fold change: 0.99 (inactive)
[4]; [8]
  fold change: 1.52
[4]; [9]
  cell count: 10000
[4]; [10]
  cell count: 10100
[5]
  outcome: inactive
[6]
  z-score: 0.45 (inactive)

## CC(=O)SC1CC2=CC(=O)CC[C@]2(C)C2CC[C@@]3(C)C(CC[C@@]34CCC(=O)O4)C12 (stereo not given in full)
[1]
  period change: 0.045 h (inactive)
[2]
  inhibition: -4% (inactive)
[3]
  fluorescence ratio (interference): 1 (inactive)
[4]; [7]
  fold change: 1.07 (inactive)
[4]; [8]
  fold change: 1.82
[4]; [9]
  cell count: 7810
[4]; [10]
  cell count: 7280
[5]
  outcome: inactive
[6]
  z-score: 1.24 (inactive)

## Cn1c(=O)c2c(nc(/C=C/c3cccc(Cl)c3)n2C)n(C)c1=O
[1]
  period change: 0.15 h (inactive)
[2]
  inhibition: -2% (inactive)
[3]
  fluorescence ratio (interference): 1 (inactive)
[4]; [7]
  fold change: 1.03 (inactive)
[4]; [8]
  fold change: 1.2
[4]; [9]
  cell count: 9630
[4]; [10]
  cell count: 9370
[5]
  outcome: inactive
[6]
  z-score: 1.26 (inactive)

## NC(CCCP(=O)(O)O)C(=O)O (stereo not given)
[1]
  period change: 0.105 h (inactive)
[2]
  inhibition: -3% (inactive)
[3]
  fluorescence ratio (interference): 1 (inactive)
[4]; [7]
  fold change: 1.08 (inactive)
[4]; [8]
  fold change: 1.92
[4]; [9]
  cell count: 10400
[4]; [10]
  cell count: 9550
[5]
  outcome: inactive
[6]
  z-score: 0.21 (inactive)
